The whole screen tested about 60,000 compounds, of which about 65 (0.1%) were called active. The sample as a whole holds a higher share of actives than the screen did. Unmarked numbers belong to inactive results. Calls come from the whole dose curve; as a rule, active = well fitted inhibition curve with a large enough effect; inconclusive = small, poorly fitted or top-dose-only effect; inactive = no such curve, though single readings can be large or run the other way.
Biological target: Ubiquitin carboxyl-terminal hydrolase 2 (Homo sapiens) (UniProt O75604)
Sequence (O75604 whole entry, looked up): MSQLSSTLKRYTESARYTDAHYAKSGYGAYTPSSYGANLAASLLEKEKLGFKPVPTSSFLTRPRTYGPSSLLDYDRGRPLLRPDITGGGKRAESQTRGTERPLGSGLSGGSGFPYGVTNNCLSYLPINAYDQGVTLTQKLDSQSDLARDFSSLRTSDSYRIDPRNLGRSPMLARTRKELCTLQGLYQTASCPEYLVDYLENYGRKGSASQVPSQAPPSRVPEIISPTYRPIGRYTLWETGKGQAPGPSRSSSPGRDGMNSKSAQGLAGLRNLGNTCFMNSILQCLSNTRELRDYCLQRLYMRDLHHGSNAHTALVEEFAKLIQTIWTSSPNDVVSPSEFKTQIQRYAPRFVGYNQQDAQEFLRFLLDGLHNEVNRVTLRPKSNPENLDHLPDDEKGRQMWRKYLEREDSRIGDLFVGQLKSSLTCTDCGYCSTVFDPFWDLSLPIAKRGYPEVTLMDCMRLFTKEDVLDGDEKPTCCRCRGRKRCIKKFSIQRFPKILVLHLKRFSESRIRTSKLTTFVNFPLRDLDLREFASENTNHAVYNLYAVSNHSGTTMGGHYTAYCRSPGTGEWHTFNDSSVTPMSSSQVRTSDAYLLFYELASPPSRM
Assay: qHTS Assay for Inhibitors of Ubiquitin-specific Protease USP2a; note: nearly all actives have a fitted effect of over 60% in size
Settings: USP2a enzymatic assay; Potency: qHTS inhibition; series mostly up to 38.3 µM; activity change, negative = inhibition: at the top concentration
Description: NIH Molecular Libraries Screening Centers Network [MLSCN]
NIH Chemical Genomics Center [NCGC]
PI Name: Nicholson, Ben. Progenra Inc, Malvern, PA
Homeostasis of cellular proteins is maintained through a combination of synthesis and degradation. The pathway that accounts for the majority of protein degradation is the ubiquitin-proteasomal pathway. Ubiquitin (Ub) is highly conserved in all cells and the generation of a multi-Ub chain typically targets proteins for degradation by the proteasome. However, ubiquitination is highly reversible and dynamic. Deubiquitination, the reverse process, is catalyzed through the action of enzymes referred to as isopeptidases or deubiquitinating enzymes (DUBs). This group of enzymes is collectively responsible for maintaining adequate pools of free ubiquitin and regulating the ubiquitination status of cellular proteins. The class of DUBs referred to as the ubiquitin-specific proteases (USP) family functions endoproteolytically to cleave Ub chains from a wide range of protein substrates. USP2a deubiquitinates fatty acid synthase (FASN) which has recently been identified as an emerging oncology target. To identify inhibitors of USP2a a cell-free assay was employed.
The reporter enzyme chosen is phospholipase A2 (PLA2), which has an absolute requirement for a free amino terminus. Thus, fusion of a UBL to the N-terminus of PLA2 inactivates PLA2. When the UBL-PLA2 reporter enzyme is cleaved by USP2, the activated reporter can subsequently act on its substrate, which is the commercially available NBD C6-HPC (Invitrogen). Thus, this coupled assay gives a fluorescent read-out, which is generated through the cleavage of the PLA2 reporter enzyme. The assay, developed by Progenra, Inc. uses Ub-PLA2 and USP2a at near equal and low (nM) amounts and has been licensed for sale by LifeSensors, Inc. as the Ub-IsoPro1 kit.
NCGC Assay Protocol Summary:
The assay buffer, prepared fresh at the day of the assay, contains 20mM Tris-HCl pH 8.0, 2mM CaCl2, 2mM beta-Mercaptoethanol, 0.1% DMSO. 3ul of 40nM (20nM final) USP2 core, which is stored on ice, is dispensed into a medium-binding black solid Kalypsys 1,536 well plate using the Kalypsys dispenser. The assay plate is then pinned with 23nL compound with the Kalypsys pintool in columns 5-48. The controls are pinned as follows: column 1&2 two-fold dilutions of 2M NEM in duplicate; column 3 DMSO; column 4 2M NEM (final concentration 38.2mM). The assay plate is incubated at RT for 30min. Subsequently, 3uL of 40nM (20nM final) Ub-PLA2 and 40uM (20uM final) NBD C6-HPC (stored on ice and protected from light) were dispensed into the plate using the Kalypsys dispenser. Plates were read immediately (0 Hour) on an Envision (Perkin Elmer) plate reader using the following wavelengths Ex 460nm /Em 535nm. Then, the assay plates were incubated for 2.5 hours and read again on the Envision using the same settings
Data were normalized to the to AC100 inhibition (NEM). Concentration-response curves were fitted to the normalized data and the concentration-response curves were then classified based on curve quality (r2), response magnitude and degree of measured activity. The time zero reading was used to flag fluorescence artifacts.
Keywords: ubiquitination, deubiquitination, proteases, profluorescent, MLSMR, MLSCN, NIH Roadmap, qHTS, NCGC

Structure (SMILES)	activity change, negative = inhibition [%]
CCCCN(C)Cc1c(C)[nH]c2ccc(Cl)cc2c1=O	-9.81
c1csc(-c2cn3c(n2)SCC3)c1	15.3
Cc1c(S(=O)(=O)O)oc2c1C(=O)C(=O)c1c-2ccc2c1CCCC2(C)C	28.5
CCCCNc1nc2ccccc2nc1NS(=O)(=O)c1cccs1	11.4
CN1CCCC1CCO[C@@](C)(c1ccccc1)c1ccc(Cl)cc1 (stereo not given in full)	-0.877
CC(C)C1=CC2=CC[C@@H]3[C@](C)(CO)CCC[C@]3(C)C2CC1 (stereo not given in full)	4.02
O=C(O)C1CCN1C1CCCCC1 (stereo not given)	-1.2
CC(=O)Oc1c2c(c3c(c1CC=C(C)C)O[C@@]14C(=CC5CC1C(C)(C)OC4(C/C=C(\C)C(=O)O)C5=O)C3=O)OC(C)(CCC=C(C)C)C=C2 (stereo not given in full)	48.5
O=C(NC1CCN(Cc2ccccc2)CC1)c1ccccc1F	6.93
O=C(NCCCN1CCCCCC1)C1CC(=O)N(C2CCCC2)C1 (stereo not given)	4.66
Cn1c(=O)c2cn(-c3cccc4ccccc34)cc2n(C)c1=O	25.7
Cc1nn(C)c(C)c1S(=O)(=O)N1CCc2ccccc21	2.65
Nc1nc2[nH]c(=O)c(=O)[nH]c2c(=O)[nH]1	-4.69
CCOC(=O)C1CCN(C(=O)Cc2c(C(=O)O)[nH]c3ccccc23)CC1	-3.9
CC(C)OCCCNC(=O)C1CC(=O)N(C2CCCCCCC2)C1 (stereo not given)	6.61
O=c1c(O)c(-c2ccc(O)cc2)oc2ccccc12	55.6
CS(=O)(=O)N1CCC2(CCN(c3ccncc3)CC2)CC1	-3.96
O=C(O)c1ccc(COCC(F)(F)F)cc1	-7.83
O/N=C1\CC2(Cc3nonc31)OCCO2	-8.23
CC(C)(O)CCC(O)[C@@](C)(O)C1CC[C@]2(O)C3=CC(=O)C4CC(O)C(O)C[C@]4(C)C3CC[C@]12C (stereo not given in full)	-9.42
C=CCn1c(CSc2nc3ccccc3s2)nnc1SCC(=O)NCc1ccco1	22.9
Cc1ccc(N(C(=O)CC2NC(=O)NC2=O)C2(C(=O)NC3CCCC3)CCCCC2)cc1 (stereo not given)	14
COc1ccc(OC)c(NC(=O)CSc2nc(N)c(-c3ccccc3)c(=O)[nH]2)c1	3.67
Cc1nnc(SCCCn2c(N3CCCCC3)nc3c2c(=O)[nH]c(=O)n3C)s1	1.5
Fc1cccc(/C=N\N=C/c2cccc(F)c2)c1	-4.64
CC1(C)OC2CC3C4CCC5=CC(=O)CCC5(C)C4(F)C(O)CC3(C)[C@]2(C(=O)CCl)O1 (stereo not given in full)	32.2
COc1nc(Oc2ccc(=O)n(C)n2)nc(N(C)C)n1	0.801
CC1(C)CC(=O)C=C(NCCCN2CCCC2=O)C1	-3.87
Cc1nnc(SCc2cc(=O)[nH]c(N3CCN(Cc4ccccc4)CC3)n2)s1	18.7
CCOC(=O)Cc1csc(NC(=O)C(C)(C)C)n1	4.85

— PubChem BioAssay AID927 (National Center for Advancing Translational Sciences (NCATS), 2007)
